# Assay outcomes: PubChem BioAssay, Johns Hopkins Ion Channel Center
# KCNQ2 pot = potentiators of rat KCNQ2 potassium channel. CHO-K1 KCNQ2, FluxOR thallium flux fluorescence; active compounds read high. Potassium voltage-gated channel subfamily KQT member 2 (Rattus norvegicus), O88943. AID 2239, 2010. 310,000 tested, 0.54% active. B-score at 10 µM;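 active = fluorescence ratio B-score at least 3 SD of library B-scores, with initial fluorescence B-score within 3 of them, cut at about 5.3 in these data; same plate scores as AID 2156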;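 also: B-score of peak minus minimum over baseline fluorescence ratio after K+ and Tl+ stimulus; positive B-score means potentiation of KCNQ2 with more thallium influx and brighter signal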
# Target sequence (O88943 whole entry, looked up): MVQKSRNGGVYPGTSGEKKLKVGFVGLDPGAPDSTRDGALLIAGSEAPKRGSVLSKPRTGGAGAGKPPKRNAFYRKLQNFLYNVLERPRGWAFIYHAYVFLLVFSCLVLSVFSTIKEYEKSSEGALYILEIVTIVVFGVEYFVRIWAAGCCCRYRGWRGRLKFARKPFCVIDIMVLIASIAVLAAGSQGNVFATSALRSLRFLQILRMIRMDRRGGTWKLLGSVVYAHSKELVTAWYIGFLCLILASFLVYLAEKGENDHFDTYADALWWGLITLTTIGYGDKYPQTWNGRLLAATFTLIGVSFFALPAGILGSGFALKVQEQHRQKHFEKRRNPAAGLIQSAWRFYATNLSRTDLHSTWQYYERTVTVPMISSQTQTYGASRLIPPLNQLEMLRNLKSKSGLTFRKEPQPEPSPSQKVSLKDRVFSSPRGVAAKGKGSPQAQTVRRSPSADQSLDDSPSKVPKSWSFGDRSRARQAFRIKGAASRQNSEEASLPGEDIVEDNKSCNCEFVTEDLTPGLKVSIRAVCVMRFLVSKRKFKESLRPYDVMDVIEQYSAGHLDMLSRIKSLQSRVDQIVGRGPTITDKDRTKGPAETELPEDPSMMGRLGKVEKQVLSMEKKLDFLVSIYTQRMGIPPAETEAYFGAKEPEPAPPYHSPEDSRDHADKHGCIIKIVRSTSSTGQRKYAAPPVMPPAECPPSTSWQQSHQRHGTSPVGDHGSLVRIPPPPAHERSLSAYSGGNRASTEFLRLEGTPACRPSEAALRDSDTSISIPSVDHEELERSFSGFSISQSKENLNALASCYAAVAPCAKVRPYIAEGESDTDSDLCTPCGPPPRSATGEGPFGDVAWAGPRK
# KCNQ2 block = rat KCNQ2 potassium channel inhibitors, primary screen, cell-based, CHO-K1, FluxOR thallium flux, B-score; Potassium voltage-gated channel subfamily KQT member 2 (Rattus norvegicus), O88943; 310,000 tested, 1.1% active; 20 min; active compounds read low; B-score at 10 µM;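 active = fluorescence ratio B-score at most minus 3 library SDs, with starting brightness B-score within 2 library SDs, cut at about -5.5 in these data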
# * marks the source's active call; other numbers are inactive results; i = inactive; / = no result shown. A selection: hits, their analogues and other compounds. The true share with any hit is near 1.6%.
SMILES,KCNQ2 pot,KCNQ2 block
CS(=O)(=O)N(CC(=O)Nc1cccc([N+](=O)[O-])c1)c1ccccc1,1.1,i
O=C(NCCn1cc(SCc2ccc(F)cc2)c2ccccc21)c1c(F)cccc1F,0.27,i
C=CCNC(=S)NNC(=O)CC12CC3CC(CC(C3)C1)C2,0.58,i
Cc1ccccc1COC[C@H](CC(C)C)N1CCN(C(=O)c2cccc(C(F)(F)F)c2)CCC1=O,-6.9,-6.9*
COc1cccc(CNn2cnnc2)c1O,-5.6,-5.6*
CCOc1ccccc1NC(=O)C1(S(=O)(=O)c2ccc(Cl)cc2)CC1,/,i
CCN(CC)CCN1C(=O)/C(=C\c2ccc(Cl)c([N+](=O)[O-])c2)SC1=Nc1ccc(OC)cc1,/,i
Cc1cccc(/C=N/NC(=O)c2ccc(NC(=O)c3cccc(Cl)c3)cc2)n1,/,i
CCOC(=O)C1=C(N)Oc2ccc3ccccc3c2C1c1ccc(O)cc1 (stereo not given),-6.5,-6.5*
Cc1ccc(NC(=O)c2cc(C)nc3ccccc23)c(C)c1,-5.9,-5.9*
COCc1nc2oc3ccccc3c(=O)c2cc1C(=O)OC,/,i
N#C/C(=C\c1ccco1)C(=O)Nn1cnnc1,/,i
O=C(COC(=O)C1CCN(c2ccc(C(F)(F)F)cn2)CC1)c1ccccc1Cl,/,i
COc1ccc(NC(=O)CSCc2cc(=O)n3cc(C)sc3n2)cc1,/,i
Cc1ccc(-n2nc3c(c2NC(=O)c2c(-c4ccccc4Cl)noc2C)CSC3)cc1,-7.4,-7.4*
Cn1nc(C(=O)N2CCN(c3ccccn3)CC2)c2ccccc2c1=O,1,i
CC(C)CN(Cc1cc(=O)oc2cc(-c3ccccc3)c(O)cc12)CC(C)C,-7.5,-7.5*
CN(c1ccccc1)S(=O)(=O)c1cccc(Cl)c1Cl,-5.6,-5.6*
CCCc1cc(=O)oc2c(C)c(OCC(=O)NC3CCN(Cc4ccccc4)CC3)ccc12,/,i
CC(C)c1ccc(Oc2cccc(C(=O)/C(C#N)=C/N(C)C)c2)cc1,-6.2,-6.2*
Cc1ccc(S(=O)(=O)N(Cc2ccccc2)c2ccccc2C(=O)N2CCCCC2)cc1,/,i
Cc1ccc(C(C)C)c(OCC(=O)NC(=S)Nc2ccccc2N2CCOCC2)c1,-6.5,-6.5*
CN(C)c1ccc(C(=O)Nc2nc3c(s2)CCCC3)cc1,/,i
CC(C)(C)N(Cc1ccccc1)C(=O)COc1cccnc1[N+](=O)[O-],/,i
Cc1ccc(NC(=O)COCC(=O)Nc2ccc(F)cc2)cc1,/,i
SMILES,KCNQ2 pot,KCNQ2 block
CC12CCC(C/C1=N\N=C1\NC(=O)/C(=C\c3ccc(Cl)cc3)S1)C2(C)C (stereo not given),13*,i
COc1cc(OC)cc(-c2nnc(Nc3nc4c(F)cccc4s3)o2)c1,3.3,i
O=C(O)/C=C/c1cn(-c2ccccc2)nc1-c1ccc(-c2ccc([N+](=O)[O-])cc2)o1,1,i
Cc1ccccc1OCC(=O)Nc1ccccc1-c1ccccc1NC(=O)COc1ccccc1C,-5.6,-5.6*
C=CCOc1ccc(C(=O)n2cc(C(=O)OC)c3ccccc32)cc1,-6.2,-6.2*
Cc1cc(C)nc(SCC(=O)N/N=C/c2cccs2)n1,/,i
COc1ccc(CCNC(=O)Cn2c(=O)[nH]c3ccsc3c2=O)cc1OC,0.69,i
O=C(O)c1ccc(N/N=C/C2=Cc3ccccc3OC2)cc1,/,i
O=C(c1ccc(Cl)c(S(=O)(=O)N2CCOCC2)c1)N1CCN(c2ccccc2)CC1,/,i
O=C(C1CCC1)N1CCC(O)(c2cccc(F)c2)CC1,/,i
NC(=O)c1ccccc1OCc1nnc(-c2ccccc2Br)o1,0.45,i
COc1ccc(CNCc2cccc(C)c2)cc1,0.68,i
CC(OC(=O)c1ccc(Cl)nc1)C(=O)N1CCc2ccccc21 (stereo not given),0.06,i
COc1ccc(C2=NN(C(=O)CSc3nc(=O)n4cccc(C)c4n3)C(c3ccc(C)cc3)C2)cc1 (stereo not given),-7.4,-7.4*
CC(Oc1cccc(Cl)c1)C(=O)Nc1cc(S(=O)(=O)N2CCOCC2)ccc1N1CCCC1 (stereo not given),/,i
Cc1ccc(S(=O)(=O)NCc2ccccc2)cc1C(=O)NCC1CCCO1 (stereo not given),/,i
COc1ccc(OC)c(C(=O)NC2CCSc3ccccc32)c1 (stereo not given),/,i
CC(C)c1nc(SCC(=O)Nc2nccs2)c2ccccc2n1,0.11,i
O=C(C1=C[C@H](C2CCCCC2)C[C@H](OCc2ccc(CO)cc2)O1)N1CCN(Cc2ccccc2)CC1,-6.7,-6.7*
COc1ccnc2c1c(=O)n(Cc1ccc(Cl)cc1Cl)c(=O)n2C,-5.9,-5.9*
COc1cccc(CNC(=O)CCC2CCCN(C(=O)c3ccoc3)C2)c1 (stereo not given),0.47,i
Cc1ccc2[nH]cc(CCNC(=O)c3cccs3)c2c1,0.17,i
COc1cc(-c2nnc(SCc3ccccc3Cl)o2)cc(OC)c1OC,-6.8,-6.8*
Fc1ccc(Oc2ccc3nnc(C(F)(F)F)n3n2)cc1,1.6,i
Cc1ccccc1Nc1nc(N)nc(COC(=O)/C=C/c2ccco2)n1,1.7,i
SMILES,KCNQ2 pot,KCNQ2 block
CC(C)OC(=O)/C(=C/c1ccc2c(c1)c1ccccc1n2C)NC(=O)c1ccccc1,/,i
O=C(Nc1cccc(OCC(=O)N2CCOCC2)c1)c1cccc([N+](=O)[O-])c1,1.2,i
Cc1cccc(C(=O)NCC(c2cccs2)N2CCOCC2)c1 (stereo not given),/,i
CCOC(=O)c1cc(C(C)(C)C)oc1CN,0.39,i
O=C(CSc1nnc(COc2ccc(F)cc2)o1)N1c2ccccc2CCc2ccccc21,-6.6,-6.6*
CCc1cc2c(=O)[nH]c(-c3ccccn3)nc2s1,11*,i
CCN(CC)C(=O)c1sc2nc(-c3cccs3)cc(-c3ccc(Cl)cc3)c2c1N,-6.9,-6.9*
CC1CCCN(C(=O)c2ccc(-c3ccccc3Cl)o2)C1 (stereo not given),-7.4,-7.4*
NC(=O)C1(N2CCCCC2)CCN(C(=S)Nc2cc(F)cc(F)c2)CC1,0.02,i
O=C(COC(=O)c1cccc(Br)c1)NCCNC(=O)COC(=O)c1cccc(Br)c1,/,i
Cc1nc2c(c(=O)n1CCC(C)C)c1nc3ccccc3nc1n2Cc1ccc2c(c1)OCO2,-6.3,-6.3*
O=C(NCc1csc(-c2ccccc2)n1)c1cc(F)cc2c1OCOC2,-6.1,-6.1*
CC(=O)c1ccc(Nc2cc(C)nc3c(C)cccc23)cc1,/,i
O=C(NCc1ccncc1)C(=O)N/N=C/c1cccnc1,0.1,i
Cn1c(CNc2ccc(Cl)cc2)nnc1SCc1ccccc1,/,i
Oc1ccccc1CNc1ccc(Br)cn1,/,i
O=C(NCCCCNC(=O)c1ccccc1Br)c1ccccc1Br,/,i
COc1cc(CNCCc2c[nH]c3ccccc23)ccc1OCc1ccc(F)cc1,-7.2,-7.2*
O=C(C1=C(Nc2ccccc2)c2ccccc2S(=O)(=O)N1)c1ccccc1,0.03,i
